The values below come from ChEMBL document CHEMBL3988442, “University of Dundee, Small-Polar-MMV Screening Library” (2021).

Holding throughout (parameters): scale not given: direction of the effect not stated beside the values
Assay [1] concerns the target Protein translocase subunit SecA (Escherichia coli (strain K12)) (UniProt P10408). In words: Assay to Identify E. coli SecA ATPase Inhibitors. In kind it is functional. Conditions: 30 µM.
The target in assay [2] is T1, Ubiquitin-activating enzyme e1, putative (Leishmania donovani (strain BPK282A1)) (UniProt E9BSI1).
T1 sequence (whole entry): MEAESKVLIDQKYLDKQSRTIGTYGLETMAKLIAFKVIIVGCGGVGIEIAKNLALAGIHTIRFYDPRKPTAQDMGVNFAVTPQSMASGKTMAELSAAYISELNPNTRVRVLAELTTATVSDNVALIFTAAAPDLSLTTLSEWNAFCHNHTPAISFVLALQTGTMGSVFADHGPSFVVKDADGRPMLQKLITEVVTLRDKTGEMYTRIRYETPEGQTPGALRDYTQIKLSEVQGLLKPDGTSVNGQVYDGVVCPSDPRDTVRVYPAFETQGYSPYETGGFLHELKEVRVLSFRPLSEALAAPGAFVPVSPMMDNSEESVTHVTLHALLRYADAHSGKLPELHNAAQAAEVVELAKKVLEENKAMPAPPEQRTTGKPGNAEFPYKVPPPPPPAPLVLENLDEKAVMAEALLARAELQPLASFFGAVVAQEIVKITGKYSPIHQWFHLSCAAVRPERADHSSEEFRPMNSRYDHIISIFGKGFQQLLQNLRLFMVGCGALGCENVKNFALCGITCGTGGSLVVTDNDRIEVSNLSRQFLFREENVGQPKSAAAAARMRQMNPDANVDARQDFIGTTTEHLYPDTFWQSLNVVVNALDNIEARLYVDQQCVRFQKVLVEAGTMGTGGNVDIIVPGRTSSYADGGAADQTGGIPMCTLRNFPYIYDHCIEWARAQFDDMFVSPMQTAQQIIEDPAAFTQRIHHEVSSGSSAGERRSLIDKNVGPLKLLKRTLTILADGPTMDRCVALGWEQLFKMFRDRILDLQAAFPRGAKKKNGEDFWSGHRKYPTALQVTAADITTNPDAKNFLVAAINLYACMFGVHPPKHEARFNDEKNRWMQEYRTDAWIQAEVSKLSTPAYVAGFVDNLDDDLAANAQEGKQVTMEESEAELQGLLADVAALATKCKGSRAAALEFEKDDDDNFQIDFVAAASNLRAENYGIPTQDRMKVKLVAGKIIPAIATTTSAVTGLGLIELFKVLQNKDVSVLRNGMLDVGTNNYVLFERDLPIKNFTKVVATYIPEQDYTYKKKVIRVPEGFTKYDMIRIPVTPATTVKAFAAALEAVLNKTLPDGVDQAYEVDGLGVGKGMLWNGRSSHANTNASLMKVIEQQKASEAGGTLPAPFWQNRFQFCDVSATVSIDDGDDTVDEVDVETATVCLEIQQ
In words: Leishmania donovani Ubiquitin Activating Enzyme (LdE1). Conditions: 30 µM. In kind it is functional.

Assay [3] deals with Sialic acid-binding Ig-like lectin 9 (Homo sapiens) (UniProt Q9Y336). In words: Hs-Siglec9 ALPHAscreen SOP 20170721. Conditions: 10 µM. (Alpha assays give light when donor and acceptor beads are brought close together.)
Sialic acid-binding Ig-like lectin 9 (Homo sapiens), sequence (Q9Y336 whole entry): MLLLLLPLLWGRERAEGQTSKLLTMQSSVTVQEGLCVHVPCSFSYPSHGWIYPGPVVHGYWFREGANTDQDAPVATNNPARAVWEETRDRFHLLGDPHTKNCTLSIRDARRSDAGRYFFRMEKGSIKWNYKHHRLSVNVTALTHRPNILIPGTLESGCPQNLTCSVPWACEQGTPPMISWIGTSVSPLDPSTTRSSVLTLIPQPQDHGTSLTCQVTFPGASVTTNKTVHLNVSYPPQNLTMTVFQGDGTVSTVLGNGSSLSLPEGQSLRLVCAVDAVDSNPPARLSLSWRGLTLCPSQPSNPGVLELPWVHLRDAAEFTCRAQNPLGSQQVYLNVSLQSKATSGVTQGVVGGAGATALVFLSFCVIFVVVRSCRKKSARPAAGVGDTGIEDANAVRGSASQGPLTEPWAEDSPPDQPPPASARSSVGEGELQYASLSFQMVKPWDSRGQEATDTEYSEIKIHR
The subject of another assay is Trypanosoma cruzi. In words: Trypanosoma cruzi phosphomannomutase and mannose-1-phosphate guanylyltransferase assay. The note with it: 10 µM. In kind it is functional.
The target of assay [4] is T2, Arginase-2, mitochondrial (Homo sapiens) (UniProt P78540).
T2 sequence (whole entry): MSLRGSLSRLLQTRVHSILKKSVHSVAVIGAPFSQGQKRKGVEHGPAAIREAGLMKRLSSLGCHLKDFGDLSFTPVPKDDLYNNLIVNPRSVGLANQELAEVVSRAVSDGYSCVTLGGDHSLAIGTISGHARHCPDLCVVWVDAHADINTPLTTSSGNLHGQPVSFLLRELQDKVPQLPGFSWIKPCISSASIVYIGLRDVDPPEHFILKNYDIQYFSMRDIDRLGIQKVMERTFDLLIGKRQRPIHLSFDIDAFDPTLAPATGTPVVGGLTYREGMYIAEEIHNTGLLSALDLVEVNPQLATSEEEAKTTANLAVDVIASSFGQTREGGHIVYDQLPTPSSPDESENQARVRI
In words: in vitro enzyme assay to detect the production of urea directly proportional to the activity of Arginase II. Further: in the data most compounds retested in dose-response had high values. In kind it is functional. Conditions: 33.3 µM.

For assay [5], the target named is T3, Proteasome subunit beta (Trypanosoma cruzi) (UniProt O96673).
T3 sequence (whole entry): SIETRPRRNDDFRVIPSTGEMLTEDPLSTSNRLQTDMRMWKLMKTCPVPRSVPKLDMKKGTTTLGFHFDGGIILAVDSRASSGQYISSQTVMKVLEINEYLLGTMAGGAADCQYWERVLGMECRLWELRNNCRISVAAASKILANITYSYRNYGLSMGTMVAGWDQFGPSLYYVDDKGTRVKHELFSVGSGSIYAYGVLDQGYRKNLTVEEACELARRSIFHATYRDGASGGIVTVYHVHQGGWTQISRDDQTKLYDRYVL
In words: Trypanosoma cruzi proteasome chymotrypsin-like activity (TcProtChymo) assay. Further: in the data most compounds retested in dose-response had high values. In kind it is functional. The note with it: 9.37 µM.

The next assay is filed under the species Homo sapiens. In words: To identify inhibition of the IFN signalling (Jak-Stat) pathway via expression of an eGFP reporter gene under the control of an IFN-stimulated response element (ISRE) containing MxA promoter. In kind it is functional. The note with it: 30 µM.
In assay [6] the target is T4, Tyrosyl-tRNA synthetase, putative (Trypanosoma cruzi (strain CL Brener)) (UniProt Q4DSP6).
T4 sequence (whole entry): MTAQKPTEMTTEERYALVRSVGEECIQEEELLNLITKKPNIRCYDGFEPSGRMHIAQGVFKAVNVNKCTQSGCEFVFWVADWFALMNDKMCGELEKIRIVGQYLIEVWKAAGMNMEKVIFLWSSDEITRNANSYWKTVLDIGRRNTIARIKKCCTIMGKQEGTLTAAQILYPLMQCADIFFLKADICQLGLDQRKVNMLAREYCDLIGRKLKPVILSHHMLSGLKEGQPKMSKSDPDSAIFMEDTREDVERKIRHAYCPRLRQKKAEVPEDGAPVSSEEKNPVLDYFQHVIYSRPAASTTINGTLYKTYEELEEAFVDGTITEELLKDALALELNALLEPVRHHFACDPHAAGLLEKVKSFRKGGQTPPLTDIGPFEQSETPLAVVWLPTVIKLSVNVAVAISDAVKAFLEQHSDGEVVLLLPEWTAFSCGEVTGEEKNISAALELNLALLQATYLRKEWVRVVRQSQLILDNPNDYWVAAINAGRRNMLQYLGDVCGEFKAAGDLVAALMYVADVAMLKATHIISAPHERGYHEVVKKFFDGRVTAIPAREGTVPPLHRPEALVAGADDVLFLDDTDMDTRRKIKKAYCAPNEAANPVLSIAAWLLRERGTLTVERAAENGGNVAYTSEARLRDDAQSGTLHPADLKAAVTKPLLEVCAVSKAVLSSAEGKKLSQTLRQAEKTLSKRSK
In words: Trypanosoma cruzi tyrosyl tRNA synthetase (TcYRS) _High Tyrosine SOP. Further: in the data most compounds retested in dose-response had high values. In kind it is functional. The note with it: 30 µM.

Assay [7] has as its target T4, Tyrosyl-tRNA synthetase, putative (Trypanosoma cruzi (strain CL Brener)). In words: Trypanosoma cruzi tyrosyl tRNA synthetase (TcYRS) SOP. In kind it is functional. The note with it: 30 µM.
The target of assay [8] is Chromo domain-containing protein 1 (Saccharomyces cerevisiae (strain ATCC 204508 / S288c) (Baker's yeast)) (UniProt P32657). In words: ScCHD-1 Enzyme Inhibition Assay. Further: in the data most compounds retested in dose-response had high values. The note with it: 30 µM. In kind it is functional.
Chromo domain-containing protein 1 (Saccharomyces cerevisiae (strain ATCC 204508 / S288c) (Baker's yeast)), sequence (P32657 whole entry, the tested form may be a part): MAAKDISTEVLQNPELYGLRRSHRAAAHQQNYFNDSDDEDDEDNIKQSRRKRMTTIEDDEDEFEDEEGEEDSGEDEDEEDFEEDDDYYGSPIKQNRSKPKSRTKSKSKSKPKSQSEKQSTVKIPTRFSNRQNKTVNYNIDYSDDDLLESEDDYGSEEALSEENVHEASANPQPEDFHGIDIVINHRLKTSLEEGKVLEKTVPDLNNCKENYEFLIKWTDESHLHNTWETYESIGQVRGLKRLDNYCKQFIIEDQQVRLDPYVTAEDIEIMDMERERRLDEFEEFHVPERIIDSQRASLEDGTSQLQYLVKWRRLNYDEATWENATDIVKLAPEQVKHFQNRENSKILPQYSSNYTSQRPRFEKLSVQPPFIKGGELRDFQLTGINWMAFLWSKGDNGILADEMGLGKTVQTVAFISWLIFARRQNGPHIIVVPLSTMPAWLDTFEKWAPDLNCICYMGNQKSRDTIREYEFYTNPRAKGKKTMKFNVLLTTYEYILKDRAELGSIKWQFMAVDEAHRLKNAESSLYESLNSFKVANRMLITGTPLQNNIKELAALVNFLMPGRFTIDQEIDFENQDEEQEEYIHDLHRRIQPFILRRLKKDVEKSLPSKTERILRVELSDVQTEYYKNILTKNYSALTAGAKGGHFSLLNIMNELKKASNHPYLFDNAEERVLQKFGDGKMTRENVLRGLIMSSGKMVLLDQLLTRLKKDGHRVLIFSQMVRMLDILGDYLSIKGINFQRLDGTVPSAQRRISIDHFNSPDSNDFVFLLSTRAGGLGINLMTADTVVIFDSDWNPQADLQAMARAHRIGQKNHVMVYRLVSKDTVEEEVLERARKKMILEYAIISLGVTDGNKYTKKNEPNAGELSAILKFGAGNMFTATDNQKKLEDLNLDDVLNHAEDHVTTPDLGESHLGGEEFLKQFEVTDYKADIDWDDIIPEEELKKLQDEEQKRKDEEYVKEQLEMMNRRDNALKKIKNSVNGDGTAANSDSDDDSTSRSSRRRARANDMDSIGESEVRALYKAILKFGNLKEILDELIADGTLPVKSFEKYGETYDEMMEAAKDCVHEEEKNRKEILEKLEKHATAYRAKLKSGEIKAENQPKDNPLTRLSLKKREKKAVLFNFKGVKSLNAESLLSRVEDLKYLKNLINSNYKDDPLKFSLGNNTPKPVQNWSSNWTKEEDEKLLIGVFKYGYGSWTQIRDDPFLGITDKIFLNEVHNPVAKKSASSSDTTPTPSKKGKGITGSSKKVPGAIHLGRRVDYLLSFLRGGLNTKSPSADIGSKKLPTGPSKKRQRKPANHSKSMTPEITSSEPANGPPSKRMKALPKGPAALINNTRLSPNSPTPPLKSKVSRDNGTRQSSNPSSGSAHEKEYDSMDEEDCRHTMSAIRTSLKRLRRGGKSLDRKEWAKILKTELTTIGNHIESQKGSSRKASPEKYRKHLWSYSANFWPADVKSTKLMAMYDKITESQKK

For part of these data: Measured potencies and affinities stand elsewhere.

Protein translocase subunit SecA (Escherichia coli (strain K12)), sequence (P10408 whole entry): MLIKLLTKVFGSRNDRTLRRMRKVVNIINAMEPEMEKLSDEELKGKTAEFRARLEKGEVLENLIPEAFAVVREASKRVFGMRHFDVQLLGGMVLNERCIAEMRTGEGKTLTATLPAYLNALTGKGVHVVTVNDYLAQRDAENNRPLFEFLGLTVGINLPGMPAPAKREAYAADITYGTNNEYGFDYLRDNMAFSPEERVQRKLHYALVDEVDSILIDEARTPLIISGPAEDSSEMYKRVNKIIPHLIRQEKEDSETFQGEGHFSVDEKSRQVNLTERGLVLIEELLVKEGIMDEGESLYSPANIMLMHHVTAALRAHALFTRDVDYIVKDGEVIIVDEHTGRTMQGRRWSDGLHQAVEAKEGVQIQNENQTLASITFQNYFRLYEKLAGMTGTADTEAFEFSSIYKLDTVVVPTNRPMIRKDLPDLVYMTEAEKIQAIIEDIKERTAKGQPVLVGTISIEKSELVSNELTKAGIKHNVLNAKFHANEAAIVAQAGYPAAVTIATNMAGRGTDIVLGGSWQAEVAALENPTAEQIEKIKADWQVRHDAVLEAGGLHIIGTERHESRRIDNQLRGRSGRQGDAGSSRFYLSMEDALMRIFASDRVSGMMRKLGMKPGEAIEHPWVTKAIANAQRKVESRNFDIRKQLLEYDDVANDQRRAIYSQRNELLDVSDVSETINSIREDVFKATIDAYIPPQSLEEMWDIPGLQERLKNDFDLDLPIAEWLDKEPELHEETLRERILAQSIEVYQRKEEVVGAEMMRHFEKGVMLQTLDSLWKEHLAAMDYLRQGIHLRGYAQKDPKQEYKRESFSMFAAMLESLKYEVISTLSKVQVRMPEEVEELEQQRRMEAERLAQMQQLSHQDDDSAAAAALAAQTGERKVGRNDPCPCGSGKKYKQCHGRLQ

Take `COCc1cccc(NS(=O)(=O)c2cc(C(=O)O)cs2)c1`: the Percent Effect in assay [1] is -3.18%; in assay [2], 5.13%; in assay [3], -6.44%; in the assay with Trypanosoma cruzi, 2.91%; in assay [4], 2.46%; in assay [5] it was 8.11%. Further, the Percent Effect in the assay listed under Homo sapiens is 4.97%; in [6], 3.35%; in assay [7], 13.2%; in [8] it was -5.54%.
Regarding `Cc1ccc(C(=O)N2CCN(CCc3cccs3)CC2)c(=O)[nH]1`, the Percent Effect in assay [1] is -2.8%; in assay [2], 2.56%; in assay [3] it was -0.768%; in the assay on Trypanosoma cruzi, -1.6%; in [4], 8.61%; in assay [5], -2.65%. In addition, the Percent Effect in the assay filed under Homo sapiens was 24.3%; in [6], 3.35%; in assay [7], 10.8%; in assay [8], -2.19%.
For `CN1CC(c2ccccc2)CC12CCN(C(=O)c1ccc(F)cc1)CC2` (stereo not given), the Percent Effect is -9.69% in assay [1]; 0% in [2]; 9.54% in [3]; -2.04% in the assay on Trypanosoma cruzi; 2.45% in assay [4]; 6.34% in assay [5]. Also, the Percent Effect in the assay filed under Homo sapiens is 16.1%; in [6] it was 0.532%; in assay [7] it was 2.44%; in assay [8] it was -1.53%.
Regarding `CC(C)CN1CCC2(CCN(C(=O)c3ccc(F)cc3)CC2)C1=O`, the Percent Effect in [1] was -1.91%; in assay [2], 19.5%; in assay [3], 0.691%; in the assay on Trypanosoma cruzi, 1.5%; in [4] it was 0%; in [5] it was 6.27%. Moreover, the Percent Effect was -20.9% in the assay listed under Homo sapiens, 11.6% in assay [6], 22.5% in assay [7] and -8.66% in assay [8].
Take `Cc1ccc(-c2nc(CN3CCc4c(ncn4C)C3)cs2)o1`: the Percent Effect in [1] is -4.38%; in assay [2], 2.56%; in assay [3] it was -16.5%; in the assay on Trypanosoma cruzi it was 11.9%; in assay [4], -6.56%; in assay [5] it was 24.3%. Moreover, the Percent Effect in the assay listed under Homo sapiens was 2.62%; in [6] it was 11%; in assay [7], 18.1%; in assay [8] it was 37.3%.
For `Cc1ncsc1CCC(=O)N1CCCC[C@H](N(C)C)C1`, the Percent Effect was -5.77% in assay [1]; 13.5% in assay [2]; 14.4% in [3]; 9.02% in the assay on Trypanosoma cruzi; 52.8% in assay [4]; 13.7% in [5]. Besides, the Percent Effect in the assay listed under Homo sapiens is 16.9%; in [6], 7.98%; in [7] it was 21.9%; in assay [8] it was -3.1%.
For `Cc1cc(S(=O)(=O)N2CCc3ccc(F)cc32)cc(C(=O)O)c1C`, the Percent Effect was -5.32% in assay [1]; 0% in [2]; 7.12% in [3]; -1.81% in the assay with Trypanosoma cruzi; -3.99% in assay [4]; 6.87% in assay [5]. Further, the Percent Effect in the assay listed under Homo sapiens is -3.81%; in assay [6] it was -15.3%; in assay [7], -28.2%; in [8], -9.5%.
Regarding `Cc1ccccc1-c1noc(CN2CCn3c(nnc3C3CC3)C2)n1`, the Percent Effect in [1] was -6.21%; in assay [2], -25.6%; in assay [3], -13.3%; in the assay on Trypanosoma cruzi, -3.1%; in [4] it was -0.41%; in assay [5], 5.21%. Further, the Percent Effect is 15.8% in the assay filed under Homo sapiens, 0.478% in assay [6], 1.21% in [7] and -7.86% in assay [8].
Turning to `CCCc1cc(C(=O)N2CCOC(c3nc(-c4cccs4)no3)C2)no1` (stereo not given), the Percent Effect in assay [1] is -3.79%; in [2] it was 9.33%; in [3] it was 6.29%; with Trypanosoma cruzi, 3.55%; in [4], 2.21%; in assay [5], 7.55%. Moreover, the Percent Effect was 17% in the assay filed under Homo sapiens, -12.7% in [6], 2.5% in assay [7] and -19.9% in [8].
Regarding `CC(=O)N(Cc1noc(C)n1)C1CCN(CCOc2ccccc2)C1` (stereo not given), the Percent Effect in assay [1] was -2.68%; in assay [2], 13%; in assay [3] it was 0.712%; with Trypanosoma cruzi, -1.68%; in [4], -0.615%; in assay [5], 17.9%. The Percent Effect in the assay listed under Homo sapiens was -1.33%; in [6] it was 7.84%; in assay [7], 21.2%; in assay [8], -7.28%.
On to `COCCN1CCCC12CCN(C(=O)CC1CCCC1)CC2`, for which the Percent Effect in [1] is -1.94%; in [2], -3.9%; in assay [3], 0.315%; in the assay on Trypanosoma cruzi, 2.44%; in assay [4] it was 0%; in assay [5], -0.0858%. The Percent Effect in the assay filed under Homo sapiens is 16.7%; in assay [6], 5.8%; in assay [7], 12.5%; in assay [8] it was -2.58%.
`CS(=O)(=O)NCC1CCCN(C(=O)COc2ccc(F)cc2)C1` (stereo not given): the Percent Effect is -1.75% in assay [1]; 10.3% in assay [2]; -7.96% in [3]; 9.86% in the assay on Trypanosoma cruzi; 1.23% in assay [4]; 3.5% in assay [5]. Moreover, the Percent Effect is 12.5% in the assay listed under Homo sapiens, 4.31% in assay [6], -146% in [7] and -6.15% in assay [8].
